Test results reported in PubChem BioAssay (NCATS).
“And” between values parts separate entries of the source, which are not always exact repeats. Equal values may be shown once. Records with an inconclusive call do not appear. The source made the active and inactive calls. Unless noted, the call rests on the fitted dose curve; in most records, active means well fitted curve in the direction sought with a large enough effect; inconclusive means small, poorly fitted or top-dose-only effect, or another doubt; inactive means no such curve, though single readings can be large; an effect the other way counts as inactive or inconclusive.

Columns and labels:
[1] = target: Ubiquitin carboxyl-terminal hydrolase 2 (Homo sapiens) (UniProt O75604); assay: qHTS Validation Assay for Inhibitors of Ubiquitin-specific Protease USP2a Using CHOP2 as the Reporter (AID 463106); further: potency means the concentration at half of the fitted maximal effect
Outline: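 Fluorescence read-out at Ex 485nm/Em 531nm after 60min RT, following addition of 25nM Ub-CHOP2 plus 25nM reporter substrate to USP2 core (10nM) pretreated 30min with compound. Data normalized to NEM full inhibition; concentration-response curves fitted.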

[2] = target: DNA polymerase III PolC-type (Bacillus subtilis (strain 168)) (UniProt P13267); assay: qHTS Validation Assay for the Inhibitors of DNA Replication in Gram-Positive Bacteria (AID 485295); further: potency means the concentration at half of the fitted maximal effect
Outline: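 Inhibition of DNA synthesis by the reconstituted PolC holoenzyme, monitored through PicoGreen staining of dsDNA formed from ssM13Gori, dNTPs and NTPs, with compound preincubation and room-temperature reaction.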

[3] = target: Tumor susceptibility gene 101 protein (Homo sapiens) (UniProt Q99816); assay: qHTS Validation Assay for Iinhibitors of HIV-1 Budding by Blocking the Interaction of PTAP/TSG101 (AID 485342; calls by dose curve)
Outline: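 Compound wells held the Tsg101 binding domain (10 uM) and a FITC-conjugated PTAP peptide (50 nM) in buffer at pH 7.5 containing 0.15 M NaCl and 0.01% Tween 20; polarization was recorded after 20 min, r.t.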

[4] = qHTS Validation Assay to Find Inhibitors of Chronic Active B-Cell Receptor Signaling (AID 485345; active means well fitted curve in the direction sought with a large enough effect in the main read-out, with a control signal flat, not every such curve was filed as active)
Outline: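 TMD8 ABC-DLBCL cells stably carrying doxycycline-inducible IkappaBalpha–green luciferase fusion plus unfused red luciferase; compounds 46 uM to 3 nM, 4 h at 37C with doxycycline. Corrected green/red luminescence ratio normalized to 10 uM MG-132 and basal cell wells; curves fitted.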

[5] = target: Beta-2 adrenergic receptor (Homo sapiens) (UniProt P07550); assay: qHTS validation assay of beta-arrestin-biased ligands of beta2-adrenergic receptor (AID 485366)
Outline: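 Agonist activity is measured as luciferase luminescence downstream of beta-arrestin recruitment to recombinant beta2-AR in Tango cells. Exposure lasts 18 hr at 37 degrees C, and curves are categorized by r2, response size and activity.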

[6] = target: ATP-dependent 6-phosphofructokinase (Trypanosoma brucei brucei) (UniProt O15648); assay: qHTS Validation Assay to Find Inhibitors of T. brucei phosphofructokinase (AID 485368); further: potency means the concentration at half of the fitted maximal effect
Outline: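 Inhibition derived from concentration-response curves of luminescence, ranked by r2, response size and curve class; the underlying reaction used 1.25 nM PFK, 0.1 mM ATP and 0.5 mM F6P, 45 min, room temperature.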

[7] = Quantitative high throughput screen for delayed death inhibitors of the malarial parasite plastid, 96 hour incubation (AID 488745); further: nearly all actives have a fitted effect of over 70% in size; further: potency means the concentration at half of the fitted maximal effect
Outline: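 Readout is firefly luciferase luminescence from an integrated reporter in P. falciparum; lower signal marks inhibited growth. Cultures at 2% hematocrit and 0.1% parasitemia were treated with compound across two generations (96 h, 37 C, 5% CO2).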

[8] = Quantitative high throughput screen for delayed death inhibitors of the malarial parasite plastid, 48 hour incubation (AID 488752); further: nearly all actives have a fitted effect of over 65% in size; further: potency means the concentration at half of the fitted maximal effect
Outline: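 First, compound was pinned into RPMI 1640 medium containing 0.5% Albumax. Next, reporter-parasite-infected erythrocytes were added to 2% hematocrit and 0.1% parasitemia. After 48 h at 37 C under 5% CO2, luciferase detection reagent was added and luminescence read.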

[9] = target: Thioredoxin reductase 1, cytoplasmic (Rattus norvegicus) (UniProt O89049); assay: qHTS Assay for Substrates of Mammalian Selenoprotein Thioredoxin Reductase 1 (TrxR1) (AID 488772);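 further: series mostly up to about 57 µM; a drop in NADPH fluorescence below the no-compound background marks a TrxR1 substrate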
Outline: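 In this dual-purpose format, potential substrates are identified from the first fluorescence read after selenite addition, not from the 8-minute delta. Rat enzyme is preincubated with NADPH and then with compound at ~22 deg C.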

[10] = target: Thioredoxin reductase 1, cytoplasmic (Rattus norvegicus) (UniProt O89049); assay: qHTS Assay for Inhibitors of Mammalian Selenoprotein Thioredoxin Reductase 1 (TrxR1) (AID 488773); settings: Potency: inhibition;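 further: drop in NADPH fluorescence over an 8 min run after selenite addition; series mostly up to about 57 µM; nearly all actives have a fitted effect of over 40% in size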
Outline: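 Inhibition is scored from the loss of NADPH fluorescence between first and last reads of an 8-min kinetic run. Selenite (400 uM) was the substrate, added after 15 min compound preincubation at room temperature.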

[11] = target: M-phase phosphoprotein 8 (Homo sapiens) (UniProt Q99549); assay: qHTS Validation Assay for Inhibitors for MPP8 Chromodomain Interactions with Methylated Histone Tails (AID 488949); further: nearly all actives have a fitted effect of over 55% in size; further: potency means the concentration at half of the fitted maximal effect
Outline: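 Chemiluminescent proximity assay: histidine-tag capture via nickel acceptor beads, biotin peptide via streptavidin donor beads. Protein and peptide each at 50 nM, pH 7.4, with 30 min incubations at room temperature for complex formation, compound exposure and bead binding.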

[12] = target: Methanococcus maripaludis chaperonin (MmCpn) (UniProt Q6LX38); assay: High-Throughput Screening for Modulators of Cytosolic Chaperonin Activity: MmCpn Primary Screen (AID 488978)
Outline: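 HTRF readout (320 nm excitation, 590/665 nm emission) of ADP generated by 50 nM MmCpn hydrolysing 30 uM ATP during 10 min at 37C; compound preincubated 5 min RT.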

[13] = target: Transient receptor potential cation channel subfamily V member 1 (Homo sapiens) (UniProt Q8NER1); assay: HTS Assay for Compounds that Act as Enhancers of the Vanilloid Receptor 1 (AID 488979)
Outline: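 TRPV1 cells loaded with Fluo-8 calcium dye; compound added and Ca2+ signal (ex 480/em 520 nm) followed 3 min, then capsaicin at EC20 added and read 2 more min to detect enhancement.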

[14] = target: Thyrotropin receptor (Homo sapiens) (UniProt P16473); assay: qHTS Assay for Antagonists of the Thyroid Stimulating Hormone Receptor (AID 488980); further: series mostly up to about 58 µM
Outline: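 Inhibition of TSH-stimulated cAMP accumulation was quantified by homogeneous time-resolved FRET in TSHR-transfected HEK293 cells. Agonist: TSH, 4 nM final (EC80).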

[15] = target: D(1A) dopamine receptor (Homo sapiens) (UniProt P21728); assay: HTS Assay for Allosteric Agonists of the Human D1 Dopamine Receptor: Primary Screen for Agonists (AID 488981)
Outline: (§1)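 Tetracycline-induced HEK293 Trex D1 cells with forced coupling to calcium, loaded with no-wash calcium dye; kinetic fluorescence read 180 s after compound addition for agonism, then a further 180 s after an EC20 dopamine challenge for potentiation.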

[16] = target: D(1A) dopamine receptor (Homo sapiens) (UniProt P21728); assay: HTS Assay for Allosteric Agonists of the Human D1 Dopamine Receptor: Primary Screen for Antagonists (AID 488983);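 further: calcium flux response to an EC80 dopamine challenge measured with no-wash dye; nearly all actives have a fitted effect of over 65% in size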; further: potency means the concentration at half of the fitted maximal effect
Outline: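 Kinetic fluorescence at 1 cycle/sec tracked intracellular calcium in force-coupled, tetracycline-inducible HEK293 T-REx D1 cells. Loss of response to an EC80 dopamine dose, given 180 s after compound, marked antagonists.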

[17] = target: Flap endonuclease 1 (Homo sapiens) (UniProt P39748); assay: qHTS Validation Assay for the Inhibitors of Human Flap endonuclease 1 (FEN1) (AID 488816); further: potency means the concentration at half of the fitted maximal effect
Outline: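 Enzyme reagent 10 nM; cpds pinned; 15 min RT preinc.; substrate 50 nM final; reads t=0 and 15 min; no-enzyme buffer wells as neg. control; normalized data, 4-parameter Hill fit.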

[18] = target: Chromobox protein homolog 1 (Homo sapiens) (UniProt P83916); assay: qHTS Validation Assay for Inhibitors of HP1-beta Chromodomain Interactions with Methylated Histone Tails (AID 488953); further: nearly all actives have a fitted effect of over 50% in size; further: potency means the concentration at half of the fitted maximal effect
Outline: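 Disruption of preformed HP1-beta:H3K9me3 peptide complexes (both 50 nM, PBS pH 7.4 with 0.01% Tween-20) is measured by AlphaScreen after 30 min compound exposure at room temperature, using streptavidin donor and nickel chelate acceptor beads at 10 ug/mL final.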

[19] = target: D(1A) dopamine receptor (Homo sapiens) (UniProt P21728); assay: HTS Assay for Allosteric Agonists of the Human D1 Dopamine Receptor: Primary Screen for Potentiators (AID 488982)
Outline: as §1

Measured: Potency

Sequence of Tumor susceptibility gene 101 protein (Homo sapiens) (Q99816 whole entry, looked up, the tested form may be a part): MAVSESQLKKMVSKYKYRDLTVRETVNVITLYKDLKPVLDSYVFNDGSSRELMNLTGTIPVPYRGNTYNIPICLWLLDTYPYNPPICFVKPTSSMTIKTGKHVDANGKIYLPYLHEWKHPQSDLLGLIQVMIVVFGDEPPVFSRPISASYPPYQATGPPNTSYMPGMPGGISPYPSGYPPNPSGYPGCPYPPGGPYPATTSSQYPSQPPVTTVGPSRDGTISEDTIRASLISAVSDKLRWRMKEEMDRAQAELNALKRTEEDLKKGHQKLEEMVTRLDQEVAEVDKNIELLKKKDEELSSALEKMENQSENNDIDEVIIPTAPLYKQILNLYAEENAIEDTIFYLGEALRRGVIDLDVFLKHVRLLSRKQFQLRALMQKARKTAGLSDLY
Sequence of Thyrotropin receptor (Homo sapiens) (P16473 whole entry, looked up): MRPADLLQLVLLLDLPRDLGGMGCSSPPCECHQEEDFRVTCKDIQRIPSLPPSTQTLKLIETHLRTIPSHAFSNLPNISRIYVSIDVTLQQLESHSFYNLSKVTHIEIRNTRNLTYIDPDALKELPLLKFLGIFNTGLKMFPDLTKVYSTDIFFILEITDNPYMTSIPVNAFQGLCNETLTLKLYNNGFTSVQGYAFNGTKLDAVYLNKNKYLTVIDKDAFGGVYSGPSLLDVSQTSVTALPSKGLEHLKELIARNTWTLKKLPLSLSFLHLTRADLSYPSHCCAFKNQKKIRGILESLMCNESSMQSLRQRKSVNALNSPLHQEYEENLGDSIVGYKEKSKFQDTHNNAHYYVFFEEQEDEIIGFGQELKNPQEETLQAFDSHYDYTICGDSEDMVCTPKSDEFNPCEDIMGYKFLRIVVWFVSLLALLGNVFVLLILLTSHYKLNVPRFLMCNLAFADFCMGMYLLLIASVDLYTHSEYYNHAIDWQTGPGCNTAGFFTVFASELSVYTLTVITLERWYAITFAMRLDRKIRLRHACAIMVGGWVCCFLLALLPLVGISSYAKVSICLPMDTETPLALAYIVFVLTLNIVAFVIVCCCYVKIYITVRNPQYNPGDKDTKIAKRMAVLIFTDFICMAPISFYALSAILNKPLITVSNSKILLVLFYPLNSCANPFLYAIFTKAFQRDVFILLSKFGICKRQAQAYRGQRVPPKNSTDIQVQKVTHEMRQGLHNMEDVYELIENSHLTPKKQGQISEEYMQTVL
Sequence of Chromobox protein homolog 1 (Homo sapiens) (P83916 whole entry, looked up): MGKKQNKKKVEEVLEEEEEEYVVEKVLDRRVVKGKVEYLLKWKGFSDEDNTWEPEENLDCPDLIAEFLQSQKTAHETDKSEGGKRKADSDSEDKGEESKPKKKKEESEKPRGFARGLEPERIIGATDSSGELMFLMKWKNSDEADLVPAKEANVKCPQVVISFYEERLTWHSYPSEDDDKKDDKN
Sequence of Ubiquitin carboxyl-terminal hydrolase 2 (Homo sapiens) (O75604 whole entry, looked up): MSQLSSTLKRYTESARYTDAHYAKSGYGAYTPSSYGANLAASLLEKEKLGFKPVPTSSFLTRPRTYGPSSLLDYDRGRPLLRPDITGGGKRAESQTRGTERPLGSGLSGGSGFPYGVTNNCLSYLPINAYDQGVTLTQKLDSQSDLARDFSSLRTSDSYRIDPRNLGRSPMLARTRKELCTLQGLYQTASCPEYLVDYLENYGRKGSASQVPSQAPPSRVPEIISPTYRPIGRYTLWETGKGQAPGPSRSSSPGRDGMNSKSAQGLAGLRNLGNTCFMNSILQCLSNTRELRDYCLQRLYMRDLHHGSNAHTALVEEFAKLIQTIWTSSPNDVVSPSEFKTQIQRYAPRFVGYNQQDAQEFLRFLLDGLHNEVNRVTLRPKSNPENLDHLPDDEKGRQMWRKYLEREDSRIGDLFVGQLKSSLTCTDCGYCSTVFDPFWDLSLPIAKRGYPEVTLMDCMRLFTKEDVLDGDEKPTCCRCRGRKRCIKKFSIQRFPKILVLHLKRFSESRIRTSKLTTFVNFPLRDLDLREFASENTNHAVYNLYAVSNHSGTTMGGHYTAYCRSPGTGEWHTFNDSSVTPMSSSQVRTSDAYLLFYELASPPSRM
Sequence of D(1A) dopamine receptor (Homo sapiens) (P21728 whole entry, looked up): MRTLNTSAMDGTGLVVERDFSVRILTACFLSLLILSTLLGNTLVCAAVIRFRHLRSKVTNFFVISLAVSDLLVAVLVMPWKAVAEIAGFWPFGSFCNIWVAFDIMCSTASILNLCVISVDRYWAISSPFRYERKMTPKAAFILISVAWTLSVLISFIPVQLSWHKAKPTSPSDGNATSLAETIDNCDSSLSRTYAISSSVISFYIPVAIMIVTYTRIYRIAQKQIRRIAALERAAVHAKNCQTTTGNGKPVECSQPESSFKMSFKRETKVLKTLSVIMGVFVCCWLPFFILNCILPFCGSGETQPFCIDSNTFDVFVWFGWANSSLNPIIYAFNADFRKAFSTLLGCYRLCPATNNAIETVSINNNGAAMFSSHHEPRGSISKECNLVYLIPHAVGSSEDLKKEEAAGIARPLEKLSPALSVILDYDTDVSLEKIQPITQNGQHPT
Sequence of ATP-dependent 6-phosphofructokinase (Trypanosoma brucei brucei) (O15648 whole entry, looked up): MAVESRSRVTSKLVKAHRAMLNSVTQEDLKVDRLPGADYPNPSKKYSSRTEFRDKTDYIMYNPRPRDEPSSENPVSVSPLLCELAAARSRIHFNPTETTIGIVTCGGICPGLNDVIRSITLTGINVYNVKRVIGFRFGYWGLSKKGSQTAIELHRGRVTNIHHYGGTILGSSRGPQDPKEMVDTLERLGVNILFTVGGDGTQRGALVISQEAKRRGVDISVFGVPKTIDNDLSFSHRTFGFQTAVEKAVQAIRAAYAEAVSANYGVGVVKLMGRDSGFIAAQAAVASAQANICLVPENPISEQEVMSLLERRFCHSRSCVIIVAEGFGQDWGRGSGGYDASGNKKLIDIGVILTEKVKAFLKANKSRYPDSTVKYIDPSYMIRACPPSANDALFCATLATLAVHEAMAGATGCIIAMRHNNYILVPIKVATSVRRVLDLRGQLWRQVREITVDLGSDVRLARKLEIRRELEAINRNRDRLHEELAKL
Sequence of Transient receptor potential cation channel subfamily V member 1 (Homo sapiens) (Q8NER1 whole entry, looked up): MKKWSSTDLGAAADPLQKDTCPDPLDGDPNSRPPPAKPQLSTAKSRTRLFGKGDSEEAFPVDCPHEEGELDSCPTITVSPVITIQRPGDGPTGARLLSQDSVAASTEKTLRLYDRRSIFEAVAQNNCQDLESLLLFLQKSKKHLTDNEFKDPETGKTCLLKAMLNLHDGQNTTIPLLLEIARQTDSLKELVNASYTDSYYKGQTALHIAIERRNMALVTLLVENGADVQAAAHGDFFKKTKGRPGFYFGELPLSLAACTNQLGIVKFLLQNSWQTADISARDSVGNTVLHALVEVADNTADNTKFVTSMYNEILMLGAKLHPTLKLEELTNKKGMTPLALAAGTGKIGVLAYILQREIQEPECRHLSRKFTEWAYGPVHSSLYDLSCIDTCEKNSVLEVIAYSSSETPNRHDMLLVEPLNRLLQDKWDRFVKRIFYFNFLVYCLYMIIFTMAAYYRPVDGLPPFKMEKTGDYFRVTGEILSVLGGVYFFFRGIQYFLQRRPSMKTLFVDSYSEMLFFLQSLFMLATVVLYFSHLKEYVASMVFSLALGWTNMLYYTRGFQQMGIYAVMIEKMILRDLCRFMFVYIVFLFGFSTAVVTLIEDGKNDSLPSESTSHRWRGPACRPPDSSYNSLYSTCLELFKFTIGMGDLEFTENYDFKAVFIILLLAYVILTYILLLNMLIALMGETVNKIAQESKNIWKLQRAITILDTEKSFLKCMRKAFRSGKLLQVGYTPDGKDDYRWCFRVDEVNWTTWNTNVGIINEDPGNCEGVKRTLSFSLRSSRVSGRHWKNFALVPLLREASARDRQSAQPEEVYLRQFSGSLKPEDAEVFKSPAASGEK
Sequence of M-phase phosphoprotein 8 (Homo sapiens) (Q99549 whole entry, looked up): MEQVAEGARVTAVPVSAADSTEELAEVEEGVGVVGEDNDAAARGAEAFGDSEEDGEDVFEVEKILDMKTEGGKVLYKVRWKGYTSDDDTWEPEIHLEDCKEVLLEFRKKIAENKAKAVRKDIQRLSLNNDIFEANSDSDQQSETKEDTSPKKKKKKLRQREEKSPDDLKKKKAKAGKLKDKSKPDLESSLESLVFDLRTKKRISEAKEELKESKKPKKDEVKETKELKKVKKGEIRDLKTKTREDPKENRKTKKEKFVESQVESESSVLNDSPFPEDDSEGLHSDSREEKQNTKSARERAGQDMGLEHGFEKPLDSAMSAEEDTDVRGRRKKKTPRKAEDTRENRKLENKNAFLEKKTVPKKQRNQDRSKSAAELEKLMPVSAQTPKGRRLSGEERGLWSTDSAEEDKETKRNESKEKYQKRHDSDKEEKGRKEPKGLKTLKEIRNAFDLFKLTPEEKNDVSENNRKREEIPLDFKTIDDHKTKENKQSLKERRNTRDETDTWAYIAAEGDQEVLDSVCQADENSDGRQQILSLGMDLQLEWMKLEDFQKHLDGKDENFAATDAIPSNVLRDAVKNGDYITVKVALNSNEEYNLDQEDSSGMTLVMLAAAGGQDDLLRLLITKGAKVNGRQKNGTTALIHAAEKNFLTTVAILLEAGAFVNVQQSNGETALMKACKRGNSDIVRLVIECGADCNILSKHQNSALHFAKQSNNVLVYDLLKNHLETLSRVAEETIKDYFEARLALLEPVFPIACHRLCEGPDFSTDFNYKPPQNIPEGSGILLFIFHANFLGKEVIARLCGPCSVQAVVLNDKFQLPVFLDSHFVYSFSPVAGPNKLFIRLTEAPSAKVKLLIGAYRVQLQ
Sequence of Flap endonuclease 1 (Homo sapiens) (P39748 whole entry, looked up): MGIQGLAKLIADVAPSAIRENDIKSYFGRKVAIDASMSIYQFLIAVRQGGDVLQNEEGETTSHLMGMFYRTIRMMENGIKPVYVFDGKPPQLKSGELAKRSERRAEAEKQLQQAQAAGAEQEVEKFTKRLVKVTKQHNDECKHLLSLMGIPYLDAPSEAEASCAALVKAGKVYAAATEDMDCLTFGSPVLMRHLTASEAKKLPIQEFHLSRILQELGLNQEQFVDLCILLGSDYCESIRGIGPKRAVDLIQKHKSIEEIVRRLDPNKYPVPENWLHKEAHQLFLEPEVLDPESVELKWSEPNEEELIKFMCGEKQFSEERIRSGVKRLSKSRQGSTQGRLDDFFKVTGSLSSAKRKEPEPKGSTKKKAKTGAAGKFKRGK

CCCCN1CCC(n2c(=O)[nH]c3ccccc32)CC1
not listed: [17] | [18] | [19]
inactive: all other assays above

N=C(N)SCCc1ccc(CCSC(=N)N)cc1
inactive: all assays above

C[N+](C)(CCCCCC[N+](C)(C)CCCN1C(=O)c2cccc3cccc(c23)C1=O)CCCN1C(=O)c2cccc3cccc(c23)C1=O
active: [2] 10600 nM | [7] 928 nM | [8] 294 nM | [17] 2990 nM
not listed: [6] | [16]
inactive: all other assays above

C[C@@H](CN1CCC(Cc2ccccc2)CC1)[C@@H](O)c1ccc(O)cc1
active: [16] 14100 nM
not listed: [8] | [14]
inactive: all other assays above

O=C(Nc1cccc(C(=O)Nc2ccc(S(=O)(=O)O)c3cc(S(=O)(=O)O)cc(S(=O)(=O)O)c23)c1)Nc1cccc(C(=O)Nc2ccc(S(=O)(=O)O)c3cc(S(=O)(=O)O)cc(S(=O)(=O)O)c23)c1
active: [1] 8260 nM | [2] 11900 nM | [6] 37.9 nM | [17] 1890 nM | [11] 31.6 µM and 9.47 µM | [18] 20000 nM
not listed: [7] | [10] | [14] | [16] | [19]
inactive: all other assays above

Ic1ccc(N2CCN(Cc3c[nH]c4ncccc34)CC2)cc1
active: [18] 44700 nM
not listed: [6] | [14] | [16] | [17] | [19]
inactive: all other assays above

NC(CCCP(=O)(O)O)C(=O)O (centres undefined)
not listed: [6] | [16] | [19]
inactive: all other assays above

O=C1NC(O)=NC1(c1ccccc1)c1ccccc1
not listed: [7] | [16] | [19]
inactive: all other assays above

CC(COc1ccc(/C=C/c2ccccc2)cc1)[N+](C)(C)C (centres undefined)
active: [8] 3290 nM
not listed: [7] | [14] | [16]
inactive: all other assays above

NCCNC(=O)c1ncsc1-c1cccc(F)c1
not listed: [6] | [19]
inactive: all other assays above

CC1CN(S(=O)(=O)c2cccc3cnccc23)CCN1 (centres undefined)
not listed: [7] | [9] | [15] | [18]
inactive: all other assays above

COc1cccc(OC)c1OCCNCC1COc2ccccc2O1 (centres undefined)
active: [16] 316 nM
not listed: [6] | [17] | [19]
inactive: all other assays above

O=C(O)c1cc(=O)c2c(Cl)cc(Cl)cc2[nH]1
not listed: [7] | [10] | [14]
inactive: all other assays above

CCCCCCCC/C=C\CCCCCCCC(=O)NCCO
active: [7] 2940 nM | [8] 2620 nM
not listed: [10] | [16]
inactive: all other assays above

N[C@@H](CC(=O)O)C(=O)O
not listed: [17]
inactive: all other assays above

CN1CCc2cc(O)c(O)cc2C(c2ccccc2)C1 (centres undefined)
not listed: [6] | [8] | [14] | [16]
inactive: all other assays above
